The record followed here is PubChem BioAssay.

Molecules are shown by their SMILES. Active and inactive are the calls of the source.

The nature of assay [1]: optical density shifts of acrAB sulA E. coli – strain DRC41, OD650, 48 h, E. coli filamentation inducer project, primary screen (AID 1152).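 Note: E. coli MC1000 strain DRC41 lacking acrAB efflux pump and sulA.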 The conditions noted are these: higher = more signal, called active from +8 up or from −8 down.
Assay [2] is described as follows: probe aLefty1 binding on compound microarray – biochemical, small-molecule microarray, 635/667 nm fluorescence, primary screen (AID 1153).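 Note: score merges spot fluorescence with signal-to-noise ratio from the scanned slide images.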 Particulars: higher = more signal.
Assay [3] in a line: plasmodial surface anion channel blockers, osmotic lysis – cell-based, P. falciparum Indochina, OD700, 1 h, primary screen (AID 1154). Particulars: P. falciparum Indochina infected RBC osmotic lysis, higher = more signal, called active from +8 up or from −8 down.
The nature of assay [4]: plasmodial surface anion channel blockers, osmotic lysis – cell-based, P. falciparum Indochina, OD700, 2 h, primary screen (AID 1155).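 Note: lysis reports solute entry through the parasite surface anion channel PSAC.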 Particulars: P. falciparum Indochina infected erythrocytes, higher = more signal, called active from +8 up or from −8 down.
Assay [5] is described as follows: changes in parasitized red cell lysis, either direction – P. falciparum Indochina, OD700, 3 h, PSAC antagonist project, primary screen (AID 1156). The conditions noted are these: P. falciparum-infected erythrocytes, osmotic lysis, higher = more signal, called active from +8 up or from −8 down.
A short description of assay [6]: plasmodial surface anion channel blockers, osmotic lysis – cell-based, P. falciparum Indochina, OD700, 18 h, primary screen (AID 1157). Particulars: P. falciparum Indochina infected erythrocytes, osmotic lysis OD700, 18 h; higher = more signal, called active from +8 up or from −8 down.
A short description of assay [7]: S6 kinase pathway phospho-S6 level changes – cell-based, A549, cytoblot, luminescence, serum-stimulated, primary screen (AID 1158).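 Note: serum-stimulated A549 lung adenocarcinoma cells; signal is phosphorylated S6 detected by cytoblot immunostaining with HRP secondary.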 Particulars: 5 h, higher = more signal.
Assay [8] concerns the target NADPH oxidase 2 (Homo sapiens) (UniProt P04839). As to the kind of experiment: compounds shifting NOX2 Amplex Red fluorescence – cell-based, HEK293-NOX2, PMA-stimulated, NOX inhibitor project, primary screen (AID 1159). Note: test concentration not given here. Particulars: 45 min, higher = more signal, called active from +8 up or from −8 down.
The target of assay [9] is NADPH oxidase 4 (Homo sapiens) (UniProt Q9NPH5). As to the kind of experiment: compounds shifting NOX4 Amplex Red fluorescence – cell-based, HEK293-NOX4, tetracycline-induced, NOX inhibitor project, primary screen (AID 1160). Particulars: HEK293-NOX4, Amplex Red H2O2 fluorescence, 45 min; higher = more signal, called active from +8 up or from −8 down.
Chain of NADPH oxidase 4 (Homo sapiens) (Q9NPH5 whole entry, looked up): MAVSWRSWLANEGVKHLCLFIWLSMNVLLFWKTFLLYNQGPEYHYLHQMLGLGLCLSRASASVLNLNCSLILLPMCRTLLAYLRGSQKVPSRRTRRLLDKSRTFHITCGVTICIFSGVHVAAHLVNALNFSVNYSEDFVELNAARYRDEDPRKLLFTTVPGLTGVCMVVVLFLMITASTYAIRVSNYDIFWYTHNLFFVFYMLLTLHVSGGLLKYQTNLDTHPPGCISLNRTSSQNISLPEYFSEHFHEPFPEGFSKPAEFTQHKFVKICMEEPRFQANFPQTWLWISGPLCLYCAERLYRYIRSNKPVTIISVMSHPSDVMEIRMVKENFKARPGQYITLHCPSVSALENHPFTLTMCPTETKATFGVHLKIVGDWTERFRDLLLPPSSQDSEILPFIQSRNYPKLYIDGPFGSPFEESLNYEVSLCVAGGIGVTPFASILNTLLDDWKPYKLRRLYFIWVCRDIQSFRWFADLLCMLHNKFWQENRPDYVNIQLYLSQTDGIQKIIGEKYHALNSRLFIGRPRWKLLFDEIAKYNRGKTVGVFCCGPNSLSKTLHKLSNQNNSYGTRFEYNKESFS
For assay [10], the target named is NADPH oxidase 5 (Homo sapiens) (UniProt Q96PH1). Kind of assay: compounds shifting NOX5 Amplex Red fluorescence – cell-based, HEK293-NOX5, NOX inhibitor project, primary screen (AID 1161). The conditions noted are these: HEK293-NOX5, ionomycin, 45 min, higher = more signal.
Chain of NADPH oxidase 5 (Homo sapiens) (Q96PH1 whole entry, looked up): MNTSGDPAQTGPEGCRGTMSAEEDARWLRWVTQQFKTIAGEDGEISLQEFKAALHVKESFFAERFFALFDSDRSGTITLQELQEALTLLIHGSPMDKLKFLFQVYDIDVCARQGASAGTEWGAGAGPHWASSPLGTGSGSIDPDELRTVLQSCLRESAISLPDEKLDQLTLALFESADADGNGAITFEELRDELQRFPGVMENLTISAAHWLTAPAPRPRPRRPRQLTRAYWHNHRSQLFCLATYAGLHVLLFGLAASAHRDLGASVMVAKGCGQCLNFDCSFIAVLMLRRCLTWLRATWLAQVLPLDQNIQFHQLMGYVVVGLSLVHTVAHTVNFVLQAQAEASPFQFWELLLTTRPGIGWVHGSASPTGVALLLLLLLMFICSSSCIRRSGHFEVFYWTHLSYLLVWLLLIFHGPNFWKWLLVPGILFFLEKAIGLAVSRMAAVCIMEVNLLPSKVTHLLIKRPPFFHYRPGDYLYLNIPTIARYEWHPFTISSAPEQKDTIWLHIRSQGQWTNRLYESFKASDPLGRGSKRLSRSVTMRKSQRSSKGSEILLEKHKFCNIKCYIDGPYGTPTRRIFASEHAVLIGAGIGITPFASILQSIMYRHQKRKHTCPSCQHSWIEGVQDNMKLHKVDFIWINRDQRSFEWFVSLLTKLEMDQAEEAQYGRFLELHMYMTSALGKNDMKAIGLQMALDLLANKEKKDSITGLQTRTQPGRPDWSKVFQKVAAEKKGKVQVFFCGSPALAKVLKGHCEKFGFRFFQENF

Chain of NADPH oxidase 2 (Homo sapiens) (P04839 whole entry, looked up): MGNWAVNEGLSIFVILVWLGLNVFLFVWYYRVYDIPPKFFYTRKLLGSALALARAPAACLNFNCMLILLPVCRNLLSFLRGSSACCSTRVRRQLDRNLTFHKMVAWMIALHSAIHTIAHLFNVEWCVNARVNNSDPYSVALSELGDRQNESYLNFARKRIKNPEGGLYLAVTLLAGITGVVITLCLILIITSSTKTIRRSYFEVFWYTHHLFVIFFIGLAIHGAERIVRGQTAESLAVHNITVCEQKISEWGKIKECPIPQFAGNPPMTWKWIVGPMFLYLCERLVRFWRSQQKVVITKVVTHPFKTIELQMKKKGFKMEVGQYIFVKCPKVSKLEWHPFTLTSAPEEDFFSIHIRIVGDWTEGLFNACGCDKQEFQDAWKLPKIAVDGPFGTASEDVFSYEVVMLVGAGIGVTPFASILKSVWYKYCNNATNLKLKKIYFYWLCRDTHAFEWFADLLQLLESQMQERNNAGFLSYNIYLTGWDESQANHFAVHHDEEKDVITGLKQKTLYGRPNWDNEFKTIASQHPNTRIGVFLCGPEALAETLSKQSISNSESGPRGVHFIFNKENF

Take `COCCOC(=O)N1C(=O)[C@@]2(c3cc(C#CC4=CCCCC4)ccc31)[C@H](C(=O)N1CCCCCCC1)[C@H]1C(=O)O[C@H](c3ccccc3)[C@H](c3ccccc3)N1[C@@H]2c1ccc(O)cc1`: the z-score was 1.63 (inactive) in assay [1]; -0.43 (inactive) in assay [3]; -1.2 (inactive) in assay [4]; -1.27 (inactive) in assay [5]; -1.96 (inactive) in [6]; 2.44 in assay [7]. Further, the z-score in [8] is 0.67 (inactive); in assay [9], 0.257 (inactive); in assay [10], 0.871. The molecule also displayed a composite z-score in [2] of 0.93.

With `COCCOC(=O)N1C(=O)[C@@]2(c3cc(C#CCNC(N)=O)ccc31)[C@H](C(=O)N1CCc3cc(OC)c(OC)cc3C1)[C@H]1C(=O)O[C@H](c3ccccc3)[C@H](c3ccccc3)N1[C@@H]2c1ccccc1OCCO`, the z-score in assay [1] is 1.83 (inactive); in assay [3] it was 3.14 (inactive); in assay [4], 0.178 (inactive); in assay [5] it was 0.435 (inactive); in assay [6], -0.244 (inactive); in assay [7], 1.81. Besides, the z-score was 1.58 (inactive) in [8], 1.09 (inactive) in [9] and -0.672 in [10]. The molecule further came in with a composite z-score in assay [2] of 0.479.

As for `CC(CO)N1C(=O)[C@@H]2[C@H]3C(=O)OCC=C[C@H]3OC23C=CCN(Cc2ccccc2)C(=O)[C@@H]13` (stereo not given in full), the z-score in assay [1] was 2.36 (inactive); in assay [3] it was 0.116 (inactive); in assay [4], -1.05 (inactive); in [5] it was -0.355 (inactive); in [6], -1.39 (inactive); in [7], 0.473. For the same molecule, the z-score in assay [8] is 0.991 (inactive); in assay [9], 0.662 (inactive); in [10], 1.49. The same molecule returned a composite z-score in assay [2] of -0.191.

For `CCCCO[C@H]1C[C@H]2C(I)=C[C@@H]1C(=O)[C@]21CO1`, the z-score in assay [1] was -1.55 (inactive); in assay [3], -0.0445 (inactive); in assay [4] it was 0.18 (inactive); in [5] it was -0.163 (inactive); in assay [6], -0.16 (inactive); in assay [7], -0.408. The z-score in assay [8] was 0.0778 (inactive); in [9] it was 0.609 (inactive); in assay [10], -0.383. The composite z-score in [2] was -0.369.

`C=CCC(OC(C)=O)[C@@H]1[C@@H](N(Cc2ccc(-c3cccc(C(F)(F)F)c3)o2)C(=O)c2ccc(-c3ccccc3)cc2)c2cc(OCCCO)ccc2N1C(=O)c1ccc2ccccc2n1` (stereo not given in full): the z-score in [1] is -0.662 (inactive); in assay [3] it was 0.394 (inactive); in assay [4] it was -0.262 (inactive); in assay [5] it was 0.0785 (inactive); in assay [6], 0.188 (inactive); in assay [7], 1.02. Also, the z-score in assay [8] is -1.73 (inactive); in assay [9], -1.3 (inactive); in assay [10], -0.764. The molecule further gave a composite z-score in assay [2] of -0.0501.

For `COC(=O)[C@@]1(Cc2ccc(OC)cc2)[C@H]2c3cc(C(=O)N4CCCC4)n(Cc4c(-c5ccccc5)noc4C)c3C[C@H]2CN1C(=O)c1ccccc1`, the z-score in [1] was -0.615 (inactive); in [3], 5.34 (inactive); in assay [4] it was 1.25 (inactive); in assay [5], -0.749 (inactive); in [6], 1.5 (inactive); in [7], 0.406. The z-score in assay [8] was 0.428 (inactive); in assay [9] it was 0.486 (inactive); in [10], 2.59. The molecule also yielded a composite z-score in [2] of 0.956.

In the case of `COc1cc(OC)c(C(O)C2C=CC3C(=O)N(C)C(=O)C3N2NC(=O)OC(C)(C)C)cc1Br` (stereo not given), the z-score was -0.36 (inactive) in assay [1]; 1.24 (inactive) in assay [3]; 1.18 (inactive) in assay [4]; -0.285 (inactive) in assay [5]; 1.07 (inactive) in assay [6]; -0.92 in [7]. Moreover, the z-score in [8] is 0.224 (inactive); in assay [9], -3.59 (inactive); in assay [10], 0.576. This molecule also gave a composite z-score in assay [2] of 0.524.

On to `COC(=O)[C@@]1(Cc2ccc(OC)cc2)[C@H]2c3cc(C(=O)N(C)C)n(CCO)c3C[C@H]2CN1C(=O)c1ccccc1`, for which the z-score is -1.2 (inactive) in assay [1]; 0.845 (inactive) in assay [3]; 0.145 (inactive) in assay [4]; 0.0732 (inactive) in assay [5]; 0.446 (inactive) in [6]; -0.775 in assay [7]. The values for the z-score in assay [8], in assay [9] and in [10] were 0.331 (inactive), -1.49 (inactive) and -1.91, respectively. Moreover, the composite z-score in assay [2] stood at 0.564.

Take `CC(C)(C)N1CC=CC23O[C@@H]4C=CCOC(=O)[C@@H]4[C@H]2C(=O)N(CCCCCCO)[C@@H]3C1=O` (stereo not given in full): the z-score in assay [1] is -0.348 (inactive); in assay [3], 1.69 (inactive); in [4] it was 0.127 (inactive); in assay [5], 0.935 (inactive); in assay [6] it was 0.381 (inactive); in [7], -0.613. Also, the z-score in assay [8] was 0.959 (inactive); in assay [9] it was -0.503 (inactive); in assay [10], 1.47. The molecule further came in with a composite z-score in assay [2] of -0.108.

For `CCCCC=C[C@@H](NC(=O)c1ccc(-c2ccccc2)cc1)c1ccccc1`, the z-score in assay [1] is -1.63 (inactive); in [3] it was 2.54 (inactive); in assay [4] it was 0.631 (inactive); in assay [5], -0.309 (inactive); in [6], 0.862 (inactive); in assay [7], 0.0893. Further, the z-score in assay [8] was -0.473 (inactive); in assay [9], -1.12 (inactive); in assay [10], 1.46. In assay [2], the composite z-score was 0.258.

Take `CC[C@H]1C2=C3C(CC[C@H]4C(OCc5ccc(F)cc5C(F)(F)F)OC[C@](C)([C@@H]34)N(C(=O)OC(C)(C)C)C2)C(COC)C1COC` (stereo not given in full): the z-score is -1.22 (inactive) in assay [1]; -0.0734 (inactive) in assay [3]; -0.0681 (inactive) in [4]; 0.337 (inactive) in assay [5]; 0.297 (inactive) in [6]; -0.371 in assay [7]. Also, the z-score in assay [8] was -0.67 (inactive); in assay [9], -1.45 (inactive); in assay [10] it was -1.54. This molecule registered a composite z-score in [2] of 0.409.

On to `O=C1OCC=C[C@H]2OC34C=CCN(c5ccc(Cl)cc5)C(=O)[C@H]3N(CCO)C(=O)[C@@H]4[C@@H]12` (stereo not given in full), for which the z-score is -0.367 (inactive) in assay [1]; 0.506 (inactive) in assay [3]; 0.0971 (inactive) in assay [4]; 0.111 (inactive) in assay [5]; 0.403 (inactive) in assay [6]; -0.677 in [7]. In addition, the z-score in assay [8] is 1.12 (inactive); in assay [9] it was 0.908 (inactive); in assay [10], 1.31. This molecule gave a composite z-score in assay [2] of -0.147.
